The values below come from ChEMBL document CHEMBL3988442, “University of Dundee, Small-Polar-MMV Screening Library” (2021).

Where “and” joins values, the source holds several entries; their conditions need not be identical. Equal entries are not always repeated. For part of these data: Results with a measured potency or affinity are listed apart. Bounds are passed on as bounds.

Assay [1] addresses T1, Methionyl-tRNA synthetase, putative (Leishmania donovani (strain BPK282A1)) (UniProt E9BF75).
T1 sequence (whole entry): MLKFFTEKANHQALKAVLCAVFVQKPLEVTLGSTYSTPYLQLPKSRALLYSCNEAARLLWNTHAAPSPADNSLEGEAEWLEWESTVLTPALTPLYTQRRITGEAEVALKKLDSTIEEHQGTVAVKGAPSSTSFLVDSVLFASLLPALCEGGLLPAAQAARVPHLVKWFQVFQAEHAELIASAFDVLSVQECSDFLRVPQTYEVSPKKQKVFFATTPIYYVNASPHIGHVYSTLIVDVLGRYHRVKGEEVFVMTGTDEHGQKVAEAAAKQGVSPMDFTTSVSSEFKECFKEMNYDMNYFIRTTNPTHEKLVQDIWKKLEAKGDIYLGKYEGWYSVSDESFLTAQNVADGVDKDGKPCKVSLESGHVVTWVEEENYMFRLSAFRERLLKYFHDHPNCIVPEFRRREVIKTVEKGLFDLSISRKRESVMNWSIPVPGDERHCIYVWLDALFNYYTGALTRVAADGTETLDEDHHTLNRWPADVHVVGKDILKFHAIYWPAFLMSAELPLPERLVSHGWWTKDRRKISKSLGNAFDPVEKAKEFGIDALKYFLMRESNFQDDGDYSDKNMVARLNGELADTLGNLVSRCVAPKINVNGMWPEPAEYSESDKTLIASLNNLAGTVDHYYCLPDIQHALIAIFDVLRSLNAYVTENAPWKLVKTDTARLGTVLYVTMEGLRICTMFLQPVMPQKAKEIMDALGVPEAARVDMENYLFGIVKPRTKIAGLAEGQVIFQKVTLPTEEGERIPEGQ
In words: Leishmania donovani Methionine tRNA synthetase (LdMetRS):v7. Dose response assay. In kind it is functional. Also on record: conc 80 nM, time 150 minutes.

The target of assay [2] is Protein translocase subunit SecA (Escherichia coli (strain K12)) (UniProt P10408). In words: Assay to Identify E. coli SecA ATPase Inhibitors. Further details: scale not given: direction of the effect not stated beside the values. In kind it is functional. Conditions: 30 µM.
The target in assay [3] is T2, Ubiquitin-activating enzyme e1, putative (Leishmania donovani (strain BPK282A1)) (UniProt E9BSI1).
T2 sequence (whole entry): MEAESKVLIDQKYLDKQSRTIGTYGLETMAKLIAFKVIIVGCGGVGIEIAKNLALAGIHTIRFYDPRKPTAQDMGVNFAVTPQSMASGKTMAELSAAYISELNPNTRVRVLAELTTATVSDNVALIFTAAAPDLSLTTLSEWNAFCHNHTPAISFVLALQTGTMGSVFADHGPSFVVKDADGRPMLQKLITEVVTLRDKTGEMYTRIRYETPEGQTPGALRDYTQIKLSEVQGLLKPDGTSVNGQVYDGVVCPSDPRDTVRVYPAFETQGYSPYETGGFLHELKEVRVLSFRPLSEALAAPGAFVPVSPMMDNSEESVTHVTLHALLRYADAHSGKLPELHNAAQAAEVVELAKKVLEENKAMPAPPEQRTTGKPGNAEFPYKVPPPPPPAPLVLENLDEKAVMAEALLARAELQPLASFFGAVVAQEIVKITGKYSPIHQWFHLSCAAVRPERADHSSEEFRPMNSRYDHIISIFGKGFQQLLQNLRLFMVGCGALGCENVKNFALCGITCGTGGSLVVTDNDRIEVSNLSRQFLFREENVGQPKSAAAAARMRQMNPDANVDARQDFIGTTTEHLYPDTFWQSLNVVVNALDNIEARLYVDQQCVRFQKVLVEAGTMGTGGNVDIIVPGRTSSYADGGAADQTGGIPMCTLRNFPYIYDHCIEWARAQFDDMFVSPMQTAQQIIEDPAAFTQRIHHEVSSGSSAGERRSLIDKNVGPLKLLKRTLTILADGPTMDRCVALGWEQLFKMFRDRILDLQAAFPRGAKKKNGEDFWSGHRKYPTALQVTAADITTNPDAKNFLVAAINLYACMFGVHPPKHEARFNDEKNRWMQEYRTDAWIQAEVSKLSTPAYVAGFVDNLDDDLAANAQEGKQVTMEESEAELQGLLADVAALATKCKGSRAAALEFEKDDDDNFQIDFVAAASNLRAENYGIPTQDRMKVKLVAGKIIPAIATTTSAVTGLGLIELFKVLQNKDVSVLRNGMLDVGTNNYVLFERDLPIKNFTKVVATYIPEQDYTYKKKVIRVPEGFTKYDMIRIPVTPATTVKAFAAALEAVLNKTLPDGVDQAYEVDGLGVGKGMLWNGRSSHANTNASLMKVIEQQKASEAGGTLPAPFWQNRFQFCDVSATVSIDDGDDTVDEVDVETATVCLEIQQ
In words: Leishmania donovani Ubiquitin Activating Enzyme (LdE1). In kind it is functional. Also on record: scale not given: direction of the effect not stated beside the values. The settings on record: 30 µM.

Assay [4] addresses AMP-activated protein kinase, AMPK (Homo sapiens) (UniProt P54646+O43741+P54619+Q9UGJ0+Q9Y478+Q13131+Q9UGI9). As to the kind of experiment: AMP-dependent Kinase enzyme assay. An in vitro enzyme assay that detects ADP turnover that is directly proportional to AMPK activity. This uses naive AMPK that is activated during the assay with MK-8722. Conditions: 30 µM. Also on record: scale not given: direction of the effect not stated beside the values. In kind it is functional.

The target of assay [5] is Sialic acid-binding Ig-like lectin 9 (Homo sapiens) (UniProt Q9Y336). In words: Hs-Siglec9 ALPHAscreen SOP 20170721. Also on record: scale not given: direction of the effect not stated beside the values. The settings on record: 10 µM.
Another assay deals with Trypanosoma cruzi. As to the kind of experiment: Trypanosoma cruzi phosphomannomutase and mannose-1-phosphate guanylyltransferase assay. In kind it is functional. Further details: scale not given: direction of the effect not stated beside the values. Conditions: 10 µM.
In assay [6] the target is T3, Arginase-2, mitochondrial (Homo sapiens) (UniProt P78540).
T3 sequence (whole entry): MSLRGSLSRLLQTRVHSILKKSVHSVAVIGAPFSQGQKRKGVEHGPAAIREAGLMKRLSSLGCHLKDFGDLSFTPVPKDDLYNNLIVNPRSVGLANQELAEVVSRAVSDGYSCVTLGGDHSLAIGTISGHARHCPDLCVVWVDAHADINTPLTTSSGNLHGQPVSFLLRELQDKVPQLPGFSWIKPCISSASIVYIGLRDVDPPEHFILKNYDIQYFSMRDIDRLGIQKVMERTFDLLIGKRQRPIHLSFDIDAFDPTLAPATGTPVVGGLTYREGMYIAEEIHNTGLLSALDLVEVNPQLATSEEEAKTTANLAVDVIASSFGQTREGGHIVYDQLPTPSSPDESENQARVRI
As to the kind of experiment: in vitro enzyme assay to detect the production of urea directly proportional to the activity of Arginase II. In kind it is functional. Also on record: scale not given: in the data most compounds retested in dose-response had high values. Conditions: 33.3 µM.

Assay [7] concerns the target T4, Proteasome subunit beta (Trypanosoma cruzi) (UniProt O96673).
T4 sequence (whole entry): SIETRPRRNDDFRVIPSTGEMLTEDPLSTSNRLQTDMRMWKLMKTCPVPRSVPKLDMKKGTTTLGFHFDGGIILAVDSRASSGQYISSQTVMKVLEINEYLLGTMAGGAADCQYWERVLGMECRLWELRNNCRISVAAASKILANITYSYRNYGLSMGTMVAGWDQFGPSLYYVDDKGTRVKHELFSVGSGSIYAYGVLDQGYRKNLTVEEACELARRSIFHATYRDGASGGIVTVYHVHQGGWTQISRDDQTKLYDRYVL
In words: Trypanosoma cruzi proteasome chymotrypsin-like activity (TcProtChymo) assay. In kind it is functional. Also on record: scale not given: in the data most compounds retested in dose-response had high values. The settings on record: 9.37 µM.

A further assay has as its system N/A. In words: Trypanosoma cruzi proteasome luciferase counter-screen. Conditions: 9.37 µM. Further details: scale not given: direction of the effect not stated beside the values. In kind it is functional.
The species entered for the next assay is Homo sapiens. As to the kind of experiment: To identify inhibition of the IFN signalling (Jak-Stat) pathway via expression of an eGFP reporter gene under the control of an IFN-stimulated response element (ISRE) containing MxA promoter. The settings on record: 30 µM. Also on record: scale not given: direction of the effect not stated beside the values. In kind it is functional. On the technique in general: In a reporter assay the amount or activity of a reporter protein is the signal.

For assay [8], the target named is T5, Tyrosyl-tRNA synthetase, putative (Trypanosoma cruzi (strain CL Brener)) (UniProt Q4DSP6).
T5 sequence (whole entry): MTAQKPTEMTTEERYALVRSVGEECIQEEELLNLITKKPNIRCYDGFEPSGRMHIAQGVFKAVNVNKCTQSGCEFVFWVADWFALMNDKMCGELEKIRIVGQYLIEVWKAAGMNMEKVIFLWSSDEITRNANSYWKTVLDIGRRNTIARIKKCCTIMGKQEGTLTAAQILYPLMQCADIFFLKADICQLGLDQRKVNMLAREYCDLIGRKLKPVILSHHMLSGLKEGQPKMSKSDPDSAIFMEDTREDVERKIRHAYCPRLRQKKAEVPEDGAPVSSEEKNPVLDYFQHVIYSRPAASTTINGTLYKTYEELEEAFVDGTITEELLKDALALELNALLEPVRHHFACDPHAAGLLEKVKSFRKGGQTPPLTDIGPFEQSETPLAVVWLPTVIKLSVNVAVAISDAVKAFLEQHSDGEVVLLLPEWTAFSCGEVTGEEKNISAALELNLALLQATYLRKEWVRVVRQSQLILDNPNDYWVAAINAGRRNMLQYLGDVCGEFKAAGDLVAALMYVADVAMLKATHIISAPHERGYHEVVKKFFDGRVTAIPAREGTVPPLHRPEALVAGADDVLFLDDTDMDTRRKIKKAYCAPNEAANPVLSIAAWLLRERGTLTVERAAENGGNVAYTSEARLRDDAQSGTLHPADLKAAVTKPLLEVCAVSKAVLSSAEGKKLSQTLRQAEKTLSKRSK
As to the kind of experiment: Trypanosoma cruzi tyrosyl tRNA synthetase (TcYRS) _High Tyrosine SOP. In kind it is functional. Further details: scale not given: in the data most compounds retested in dose-response had high values. The settings on record: 30 µM.

In assay [9] the target is T5, Tyrosyl-tRNA synthetase, putative (Trypanosoma cruzi (strain CL Brener)). As to the kind of experiment: Trypanosoma cruzi tyrosyl tRNA synthetase (TcYRS) SOP. In kind it is functional. Also on record: scale not given: direction of the effect not stated beside the values. Conditions: 30 µM.
Assay [10] has as its target Chromo domain-containing protein 1 (Saccharomyces cerevisiae (strain ATCC 204508 / S288c) (Baker's yeast)) (UniProt P32657). In words: ScCHD-1 Enzyme Inhibition Assay. Also on record: scale not given: in the data most compounds retested in dose-response had high values. In kind it is functional. Conditions: 30 µM.

Chain of Sialic acid-binding Ig-like lectin 9 (Homo sapiens) (Q9Y336 whole entry): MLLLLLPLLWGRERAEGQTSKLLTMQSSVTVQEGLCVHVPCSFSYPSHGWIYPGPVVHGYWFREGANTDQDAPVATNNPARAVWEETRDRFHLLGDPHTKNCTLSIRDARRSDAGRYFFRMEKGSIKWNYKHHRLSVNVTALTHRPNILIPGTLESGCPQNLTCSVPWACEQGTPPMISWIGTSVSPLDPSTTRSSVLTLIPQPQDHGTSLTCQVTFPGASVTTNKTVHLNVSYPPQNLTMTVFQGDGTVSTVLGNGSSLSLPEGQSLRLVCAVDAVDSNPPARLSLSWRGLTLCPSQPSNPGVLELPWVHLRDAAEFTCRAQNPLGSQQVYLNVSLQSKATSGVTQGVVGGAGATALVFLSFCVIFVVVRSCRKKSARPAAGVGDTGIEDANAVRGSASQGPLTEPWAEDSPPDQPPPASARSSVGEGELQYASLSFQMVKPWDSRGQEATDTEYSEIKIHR
Chain of Chromo domain-containing protein 1 (Saccharomyces cerevisiae (strain ATCC 204508 / S288c) (Baker's yeast)) (P32657 whole entry, the tested form may be a part): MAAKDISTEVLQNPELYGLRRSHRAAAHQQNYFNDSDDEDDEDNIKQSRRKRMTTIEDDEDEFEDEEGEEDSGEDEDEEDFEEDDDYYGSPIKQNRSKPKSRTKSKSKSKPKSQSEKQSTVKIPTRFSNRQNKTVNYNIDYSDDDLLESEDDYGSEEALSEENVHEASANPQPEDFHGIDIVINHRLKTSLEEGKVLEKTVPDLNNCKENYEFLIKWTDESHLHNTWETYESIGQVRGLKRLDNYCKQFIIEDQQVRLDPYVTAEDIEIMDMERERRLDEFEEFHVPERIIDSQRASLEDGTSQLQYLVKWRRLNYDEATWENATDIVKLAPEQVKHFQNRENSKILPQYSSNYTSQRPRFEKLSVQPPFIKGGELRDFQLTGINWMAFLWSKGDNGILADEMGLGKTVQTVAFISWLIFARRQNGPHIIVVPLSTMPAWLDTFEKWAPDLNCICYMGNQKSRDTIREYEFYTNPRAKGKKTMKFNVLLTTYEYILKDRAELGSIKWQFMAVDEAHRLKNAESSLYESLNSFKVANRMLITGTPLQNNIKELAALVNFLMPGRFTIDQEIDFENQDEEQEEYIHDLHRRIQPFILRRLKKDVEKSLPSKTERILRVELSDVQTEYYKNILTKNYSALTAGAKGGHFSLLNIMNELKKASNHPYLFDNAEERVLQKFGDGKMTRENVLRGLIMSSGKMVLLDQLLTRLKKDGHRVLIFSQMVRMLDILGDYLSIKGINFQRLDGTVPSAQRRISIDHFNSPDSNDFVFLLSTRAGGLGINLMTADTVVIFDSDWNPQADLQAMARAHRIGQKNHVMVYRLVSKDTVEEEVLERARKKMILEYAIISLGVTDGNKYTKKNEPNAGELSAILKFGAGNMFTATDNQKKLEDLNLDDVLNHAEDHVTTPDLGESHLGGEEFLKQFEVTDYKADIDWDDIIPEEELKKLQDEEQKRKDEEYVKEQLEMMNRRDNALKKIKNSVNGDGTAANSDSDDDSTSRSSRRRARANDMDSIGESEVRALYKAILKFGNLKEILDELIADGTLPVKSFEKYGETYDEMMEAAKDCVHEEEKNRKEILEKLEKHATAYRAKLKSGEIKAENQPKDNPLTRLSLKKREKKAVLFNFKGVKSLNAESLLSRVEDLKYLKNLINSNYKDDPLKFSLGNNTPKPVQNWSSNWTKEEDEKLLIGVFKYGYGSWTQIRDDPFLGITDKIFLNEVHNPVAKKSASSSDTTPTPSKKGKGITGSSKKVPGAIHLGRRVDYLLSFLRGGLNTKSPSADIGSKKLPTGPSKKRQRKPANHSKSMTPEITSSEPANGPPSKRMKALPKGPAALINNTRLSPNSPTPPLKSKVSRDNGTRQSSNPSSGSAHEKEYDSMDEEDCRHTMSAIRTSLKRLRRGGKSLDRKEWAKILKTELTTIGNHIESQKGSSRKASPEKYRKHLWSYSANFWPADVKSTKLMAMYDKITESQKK
Chain of Protein translocase subunit SecA (Escherichia coli (strain K12)) (P10408 whole entry): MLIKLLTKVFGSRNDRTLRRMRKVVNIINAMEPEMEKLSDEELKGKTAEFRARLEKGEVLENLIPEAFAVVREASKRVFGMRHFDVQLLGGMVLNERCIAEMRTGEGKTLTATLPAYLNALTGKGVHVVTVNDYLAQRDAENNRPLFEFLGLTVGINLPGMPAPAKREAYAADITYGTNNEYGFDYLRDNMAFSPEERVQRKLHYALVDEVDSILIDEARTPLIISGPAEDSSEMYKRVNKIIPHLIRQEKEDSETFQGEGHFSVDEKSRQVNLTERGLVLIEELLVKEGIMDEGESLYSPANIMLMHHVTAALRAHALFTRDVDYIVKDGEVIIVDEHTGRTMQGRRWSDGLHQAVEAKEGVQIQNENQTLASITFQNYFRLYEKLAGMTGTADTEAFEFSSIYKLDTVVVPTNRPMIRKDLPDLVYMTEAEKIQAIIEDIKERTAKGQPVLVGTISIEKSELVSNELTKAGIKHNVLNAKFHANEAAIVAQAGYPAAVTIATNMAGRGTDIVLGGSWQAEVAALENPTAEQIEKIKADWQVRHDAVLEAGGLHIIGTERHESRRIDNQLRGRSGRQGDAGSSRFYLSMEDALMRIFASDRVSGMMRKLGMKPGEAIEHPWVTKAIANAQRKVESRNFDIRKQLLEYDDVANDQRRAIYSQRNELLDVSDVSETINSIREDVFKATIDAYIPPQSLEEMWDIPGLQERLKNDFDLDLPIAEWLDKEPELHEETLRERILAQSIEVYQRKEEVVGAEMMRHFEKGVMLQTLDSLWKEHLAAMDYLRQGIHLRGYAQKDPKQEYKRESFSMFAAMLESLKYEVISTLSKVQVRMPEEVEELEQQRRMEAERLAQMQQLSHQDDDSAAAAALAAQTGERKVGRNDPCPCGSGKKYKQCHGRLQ

Take `CN1CCc2nc(C3CCN(C(=O)CCC4CCCC4)CC3)ncc2C1`: the PXC50 was 4.14 in assay [1] (BOTTOM 0.534632588, HILLSLOPE 1.255840154, MAX_EFFECT 60.86956522, TOP 100.0); 4.03 in [1] (BOTTOM 3.083112022, HILLSLOPE 1.565152708, MAX_EFFECT 54.7024952, TOP 100.0); 4.14 in assay [1] (BOTTOM -8.837281555, HILLSLOPE 1.047429208, MAX_EFFECT 57.34767025, TOP 100.0); 4.22 in [1] (BOTTOM -19.84781307, HILLSLOPE 1.359990695, MAX_EFFECT 58.41584158, TOP 100.0); below 4 in [1] (MAX_EFFECT 38.75598086). The Percent Effect was -2.07% in assay [2]; 26.7% in [3]; 7.92% in assay [4]; -1.28% in assay [5]; 5.51% in the assay with Trypanosoma cruzi; -2.1% in assay [6]. Also, the Percent Effect in assay [7] was 27.3% and 36.4% and 44%; in the assay with N/A, 6.68% and 6.76%; in the assay listed under Homo sapiens, 23.7%; in [8] it was 44.7%; in [9], 34.6%; in assay [10] it was -8.54%.

Regarding `Cc1nc2cc(=O)[nH]n2c(C)c1CC(=O)Nc1ccc2ccccc2n1`, the PXC50 is 4.1 in assay [1] (BOTTOM 1.14070889, HILLSLOPE 1.278083227, MAX_EFFECT 56.52173913, TOP 100.0); below 4 in [1] (MAX_EFFECT 23.76395534); below 4 in assay [1] (MAX_EFFECT 26.29558541); below 4 in [1] (MAX_EFFECT 33.33333333); below 4 in assay [1] (MAX_EFFECT 45.21452145). The Percent Effect in assay [2] is -3.58%; in assay [3], 5.26%; in assay [4], -24.7%; in [5], 6.53%; with Trypanosoma cruzi it was 0.564%; in assay [6], -6.51%. The Percent Effect was -1.34% in assay [7]; -15.5% in the assay listed under Homo sapiens; 16.2% in assay [8]; 12.2% in [9]; -1.37% in assay [10].
